We go through 14 compounds from PubChem BioAssay.

Active and inactive are the calls of the source.

The nature of test [1]: resazurin metabolic signal in HepG2 cells – cell-based, resazurin fluorescence, 24 h, PK04 Diversity Set, profiling panel (AID 1172). Further: test concentration not given here. To be noted: HepG2 viability, higher = more signal. Background: The colour change of resazurin is a common sign of viable cells or microbes.
Test [2] can be described thus: budding yeast growth changes without added modifier – OD600, strain BY4716, 24 h, basal condition, primary screen (AID 1173). To be noted: S. cerevisiae BY4716 growth, OD600, 24 h; higher = more signal, called active from +8 up or from −8 down.
A short description of test [3]: viability profiling in MM1S myeloma cells – cell-based, resazurin fluorescence, basal, 24 h, PK04 Diversity Set, profiling panel (AID 1174).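 Further: MM1S multiple myeloma cell line; test concentration not given here.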 To be noted: higher = more signal, called active from +8 up or from −8 down.
Test [4] concerns the target Dihydroorotate dehydrogenase (quinone), mitochondrial (Plasmodium falciparum (isolate 3D7)) (UniProt Q08210). The test can be described thus: inhibition of P. falciparum DHODH – biochemical, C-terminal His tag, absorbance 600 nm, primary screen (AID 1175).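 Further: recombinant parasite enzyme with a five histidine tag at its C terminus; test concentration not given here.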 Conditions: PfDHODH enzyme, DCIP absorbance 600 nm; higher = more signal, called active from +8 up or from −8 down.

The nature of test [5]: growth modulation of vineyard yeast isolate – strain RM11-1a, OD600, basal, 24 h, primary screen (AID 1177).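 Further: cultures grown under basal conditions with no added stressor; test concentration not given here.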 To be noted: S. cerevisiae RM11-1a growth, OD600, 24 h; higher = more signal, called active from +8 up or from −8 down.
Test [6] can be described thus: growth of efflux-deficient E. coli DRC39 – strain DRC39, OD650, 24 h, E. coli filamentation inducers, primary screen (AID 1178).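 Further: growth measured as culture turbidity by optical density at 650 nm; test concentration not given here.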 Conditions: E. coli DRC39 acrAB, higher = more signal, called active from +8 up or from −8 down.
Test [7] in a line: growth of efflux-deficient E. coli DRC39 – strain DRC39, OD650, 48 h, E. coli filamentation inducers, primary screen (AID 1179).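 Further: screen aims at cell division blockers that make cells filament.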 Conditions: E. coli DRC39 delta-acrAB growth, higher = more signal, called active from +8 up or from −8 down.
Test [8] is described as follows: viability profiling in RPMI8226 myeloma cells – cell-based, resazurin fluorescence, basal, 24 h, PK04 Diversity Set, profiling panel (AID 1180).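 Further: RPMI8826 multiple myeloma cell line at 5000 cells per well; test concentration not given here.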 Conditions: higher = more signal.
Test [9] deals with E3 ubiquitin-protein ligase XIAP (Homo sapiens) (UniProt P98170). The test can be described thus: small molecules binding XIAP protein – biophysical, small-molecule microarray, fluorescence 635 nm, primary screen (AID 1181).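 Further: score merges 667 nm emission and signal to noise over triplicate slides.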 Conditions: higher = more signal.
Sequence of E3 ubiquitin-protein ligase XIAP (Homo sapiens) (P98170 whole entry, looked up): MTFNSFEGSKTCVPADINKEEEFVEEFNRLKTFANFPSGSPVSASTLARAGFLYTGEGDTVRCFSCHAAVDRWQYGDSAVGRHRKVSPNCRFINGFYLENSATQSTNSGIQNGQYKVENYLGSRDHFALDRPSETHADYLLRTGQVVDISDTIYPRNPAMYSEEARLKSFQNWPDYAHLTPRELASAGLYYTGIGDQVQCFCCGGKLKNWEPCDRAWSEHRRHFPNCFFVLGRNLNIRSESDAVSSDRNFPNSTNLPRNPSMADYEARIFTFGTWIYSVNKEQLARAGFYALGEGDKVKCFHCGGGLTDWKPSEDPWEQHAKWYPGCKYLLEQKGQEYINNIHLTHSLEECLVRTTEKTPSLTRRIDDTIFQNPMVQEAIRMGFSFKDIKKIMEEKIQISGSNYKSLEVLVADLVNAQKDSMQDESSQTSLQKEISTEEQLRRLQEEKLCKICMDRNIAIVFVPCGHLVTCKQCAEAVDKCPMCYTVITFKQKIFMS

Sequence of Dihydroorotate dehydrogenase (quinone), mitochondrial (Plasmodium falciparum (isolate 3D7)) (Q08210 whole entry, looked up): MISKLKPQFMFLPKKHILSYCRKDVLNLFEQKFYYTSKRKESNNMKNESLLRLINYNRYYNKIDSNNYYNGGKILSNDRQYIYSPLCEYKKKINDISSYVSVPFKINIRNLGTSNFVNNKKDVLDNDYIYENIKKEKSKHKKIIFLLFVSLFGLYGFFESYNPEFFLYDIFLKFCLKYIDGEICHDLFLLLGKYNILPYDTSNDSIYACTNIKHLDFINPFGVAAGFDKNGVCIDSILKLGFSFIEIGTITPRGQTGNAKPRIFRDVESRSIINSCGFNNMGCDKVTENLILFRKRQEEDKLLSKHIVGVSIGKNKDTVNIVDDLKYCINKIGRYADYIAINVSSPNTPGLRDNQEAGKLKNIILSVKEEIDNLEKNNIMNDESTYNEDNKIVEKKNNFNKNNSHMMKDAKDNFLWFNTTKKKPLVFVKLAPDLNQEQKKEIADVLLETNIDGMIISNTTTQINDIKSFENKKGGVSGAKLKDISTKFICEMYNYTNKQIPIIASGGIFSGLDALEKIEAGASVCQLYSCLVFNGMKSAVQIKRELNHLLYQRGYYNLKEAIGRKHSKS

With `Cc1ccc(S[C@]2(C(=O)NCCN3CCOCC3)CC(=O)N(C3Cc4ccccc4C3)[C@@H]2c2ccc(CO)cc2I)cc1`, the z-score is 0.0862 in [1]; -5.55 (inactive) in test [2]; -1.48 (inactive) in test [3]; -2.62 (inactive) in test [5]; -0.0522 (inactive) in test [6]; -0.169 (inactive) in test [7]. Moreover, the z-score in test [8] was -1.41. In addition, the figures for the composite z-score in [4] and in test [9] were -0.24 (inactive) and 0.194, respectively.
Take `O=C1c2ccccc2[C@](Cc2ccccc2I)(C(=O)NCC(F)(F)F)[C@H](c2ccc(CO)cc2)N1Cc1ccccc1C(F)(F)F`: the z-score in test [1] was 0.226; in [2] it was -1.29 (inactive); in [3] it was 1.13 (inactive); in test [5] it was -0.719 (inactive); in test [6] it was 0.775 (inactive); in test [7], 0.23 (inactive). The compound also gave a z-score in test [8] of 1.69. The values for the composite z-score in test [4] and in test [9] were -0.449 (inactive) and -0.174, respectively.
Regarding `Cc1ccc(S[C@]2(C(=O)O)CC(=O)N(Cc3ccccc3)[C@@H]2c2ccc(CO)cc2)cc1`, the z-score was 1.06 in test [1]; -3.67 (inactive) in test [2]; 1.6 (inactive) in [3]; -1.14 (inactive) in test [5]; 0.537 (inactive) in test [6]; 0.612 (inactive) in test [7]. The compound also displayed a z-score in [8] of 0.512. The composite z-score was -0.891 (inactive) in test [4] and 0.123 in [9].
On to `CO[C@H]1O[C@H](CO)[C@@H](OC(=O)Nc2ccccc2)[C@H](OC(=O)Nc2ccc3c(c2)OCO3)[C@@H]1OC(=O)Nc1ccc2c(c1)OCO2`, for which the z-score is -0.667 in [1]; -0.0273 (inactive) in [2]; 0.238 (inactive) in test [3]; 1.21 (inactive) in test [5]; 1.84 (inactive) in [6]; 0.228 (inactive) in test [7]. The same compound gave a z-score in [8] of -0.365. For the same compound, the composite z-score in test [4] is -0.167 (inactive); in test [9], 0.136.
In the case of `CO[C@H]1COC(=O)CC=C[C@H](C)[C@@H](OC)COC(=O)[C@H](Cc2ccccc2)NC(=O)CC=C[C@@H]1C`, the z-score in test [1] is 1.26; in [2], -0.562 (inactive); in [3], 1 (inactive); in test [5], 0.33 (inactive); in test [6], 0.424 (inactive); in test [7], -1.39 (inactive). This compound had a z-score in [8] of 0.452. In addition, the composite z-score is 1.09 (inactive) in test [4] and -0.031 in test [9].
In the case of `C[C@H]1COC(=O)[C@H](Cc2ccccc2)NC(=O)[C@@H](C)COC(=O)[C@H](Cc2ccccc2)NC1=O`, the z-score in test [1] was 0.24; in [2], -1.23 (inactive); in test [3] it was 1.04 (inactive); in test [5] it was -1.43 (inactive); in [6] it was 0.253 (inactive); in test [7], -0.156 (inactive). Further, the z-score in test [8] amounted to 1.28. For the same compound, the composite z-score is 0.063 (inactive) in test [4] and -0.127 in [9].
`COc1cc(CO)cc(I)c1O[C@H]1C=C(C(=O)NCCO)C[C@@H](NCCc2c[nH]c3ccccc23)[C@@H]1O`: the z-score is 0.507 in [1]; -8.04 (active) in [2]; 0.221 (inactive) in [3]; 0.216 (inactive) in [5]; 2.21 (inactive) in test [6]; -0.41 (inactive) in [7]. The compound also came in with a z-score in test [8] of 0.848. Also, the composite z-score in test [4] was 1.23 (inactive); in test [9], -0.242.
Turning to `Cc1ccc(S[C@]2(C(=O)NCCCN(C)C)CC(=O)N(C3CCCCC3)[C@@H]2c2ccc(CO)cc2I)cc1`, the z-score in [1] was -1.37; in test [2], -2.6 (inactive); in test [3], -7.69 (inactive); in test [5] it was 1.25 (inactive); in [6] it was -0.0999 (inactive); in test [7], -0.737 (inactive). This compound also came in with a z-score in test [8] of -5.11. Moreover, the values for the composite z-score in test [4] and in test [9] were 0.895 (inactive) and -0.0636, respectively.
Regarding `COCCOC(=O)N1C(=O)[C@@]2(c3cc(C#CC4(O)CCCCCC4)ccc31)[C@H](C(=O)N1CCCCCCC1)[C@H]1C(=O)O[C@H](c3ccccc3)[C@H](c3ccccc3)N1[C@@H]2c1ccc(O)cc1`, the z-score is 0.1 in [1]; -0.975 (inactive) in test [2]; 1.57 (inactive) in test [3]; 0.322 (inactive) in test [5]; 0.286 (inactive) in test [6]; 0.264 (inactive) in [7]. The compound further yielded a z-score in test [8] of 0.868. Also, the composite z-score in test [4] was 0.0505 (inactive); in test [9], 0.154.
`CO[C@@H]1COC(=O)[C@H](C)NC(=O)CC=C[C@@H](C)[C@H](NS(=O)(=O)c2ccc(C)cc2)COC(=O)CC=C[C@@H]1C`: the z-score in test [1] is 0.825; in test [2] it was -0.364 (inactive); in test [3] it was 0.507 (inactive); in test [5] it was 0.655 (inactive); in test [6], 0.798 (inactive); in test [7], 0.547 (inactive). Besides, the z-score in test [8] came out at 0.271. For the same compound, the figures for the composite z-score in [4] and in test [9] were 0.605 (inactive) and -0.0835, respectively.
`[N-]=[N+]=Nc1ccccc1C[C@@]1(C(=O)N2CCOCC2)N=C(c2ccc(OCCCO)cc2)O[C@@H]1c1ccccc1N=[N+]=[N-]`: the z-score in test [1] was -0.133; in [2], -2.54 (inactive); in test [3] it was -1.93 (inactive); in [5], 0.0278 (inactive); in test [6] it was 1.08 (inactive); in [7], 0.115 (inactive). The z-score in test [8] was -3.91. Also, the results for the composite z-score in [4] and in [9] were -0.489 (inactive) and -0.256, respectively.
Turning to `CC(C)[Si]1(C(C)C)O[C@@H](c2ccccc2)c2cc(C3CC3)nc(-c3ccc(Oc4ccccc4)cc3)c21`, the z-score in test [1] was 1.08; in test [2], -0.225 (inactive); in test [3], 1.35 (inactive); in test [5], 1.15 (inactive); in test [6] it was 1.3 (inactive); in [7], 0.734 (inactive). In [8], the z-score was found to be 0.688. Besides, the composite z-score in test [4] was 0.967 (inactive); in test [9], -0.267.
For the compound `COC(=O)C[C@H]1O[C@]2(C(=O)N(C)c3ccccc32)[C@@H](C)[C@@H]1[Si](C)(C)c1ccc(OC)cc1`, the z-score in test [1] was -0.0652; in [2], -4.08 (inactive); in test [3], 0.504 (inactive); in [5] it was -1.41 (inactive); in test [6] it was 2.5 (inactive); in test [7], 0.871 (inactive). In test [8], this compound had a z-score of 0.452. For the same compound, the values for the composite z-score in test [4] and in [9] were 0.939 (inactive) and 0.0942, respectively.
As to `CN(C)CCCC[C@@H]1NC(=O)[C@@H]2C[C@H](C(=O)NCCCCCNC(=O)CS)[C@H](c3ccc(O)cc3)N2C1=O`, the z-score is -0.23 in test [1]; -0.312 (inactive) in test [2]; 1.01 (inactive) in test [3]; -1.13 (inactive) in [5]; 0.964 (inactive) in [6]; 0.809 (inactive) in [7]. In test [8], this compound yielded a z-score of 0.975. The values for the composite z-score in [4] and in test [9] were -1.38 (inactive) and 0.104, respectively.
